Measurements as given in PubChem BioAssay AID651719 (The Scripps Research Institute Molecular Screening Center, 2012).
The whole screen tested about 360,000 compounds, of which about 1,600 (0.44%) were called active. The list comes from a sample in which actives are over-represented; it also holds similar structures and randomly drawn compounds. Unmarked numbers belong to inactive results.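 How the source made its calls: active means inhibition above the screen-wide average plus 3 SD (cut at about 13% in these data); inactive means the rest.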

molecular target: Galanin receptor type 3 (Homo sapiens) (UniProt O60755); assay: GalR3 antagonists in HEK293 cells, primary screen, cell-based, fluorescence readout (AID 651719); conditions: HEK293 GalR3-CNG cAMP membrane potential fluorescence; at 3 µM; hits give high values;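 further: forskolin and galanin both at EC90 stimulate the cells; cAMP rise reported by CNG channel membrane potential dye signal; 0% = forskolin plus galanin with DMSO and 100% = forskolin alone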
Sequence (O60755 1-299 limits assumed): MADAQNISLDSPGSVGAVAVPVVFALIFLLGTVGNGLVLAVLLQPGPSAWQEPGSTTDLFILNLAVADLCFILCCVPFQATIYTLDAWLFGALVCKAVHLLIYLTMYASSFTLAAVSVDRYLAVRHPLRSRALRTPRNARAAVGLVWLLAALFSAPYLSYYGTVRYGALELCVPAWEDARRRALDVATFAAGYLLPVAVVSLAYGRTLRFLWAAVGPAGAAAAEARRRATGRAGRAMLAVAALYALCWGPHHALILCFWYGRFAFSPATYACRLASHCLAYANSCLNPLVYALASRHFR

SMILES | inhibition
COc1cc(OC)cc(C(=O)NCCN2CCC3(CC2)C(=O)NCN3c2ccccc2)c1 | -6.02%
COc1ccc2c(c1)[C@@]13CCCCC1[C@@H](C2)NCC3 (stereo not given in full) | -3.82%
COC(=O)C1=C(c2cc3ccccc3s2)C[C@@H]2CC[C@H]1N2C(=O)NCCO | -2.95%
O=c1c2ccccc2nc(-c2ccccc2)n1-c1ccccn1 | -5.42%
O=c1[nH]c(=O)n(-c2ccccc2)c(O)c1C=NC12CN3CN(CN(C3)C1)C2 | 5.15%
C/C=C/CC1(CC)C(=O)NC(=S)NC1=O | -12.8%
O=S(=O)(c1ccccc1)N1CCC2CCNC2C1 (stereo not given) | -5.66%
COC1C(O)C(C)OC(OC2CCC3(C=O)C(CCC4C3CCC3(C)C(C5=CC(=O)OC5)CCC43O)C2)C1O (stereo not given) | 43% (active)
CCN(CC)C(=O)[C@@H]1C=C2c3cccc4[nH]c(Br)c(c34)C[C@H]2N(C)C1 | -11%
CCOC(=O)[C@]12Cc3ccccc3[C@H]1N(C1CCCCC1)C(=O)c1cc(OC)ccc12 | -8.42%
CCCC(C)n1[nH]c(=O)c2c1NC(=O)CSC2c1ccc(OC)c(OC)c1 (stereo not given) | -3.1%
Cc1ccc(-n2c(-c3ccc([N+](=O)[O-])cc3)nc3ccccc3c2=O)cc1 | -3.3%
CS(=O)(=O)N1CCC2CCNC2C1 (stereo not given) | 0.87%
Cc1cc(N2CCNC[C@@H]2C)ccc1N1CC[C@H](O)C1 | -7.28%
CCCCCCCCCCCCn1ccc(=N)cc1 | 75.6% (active)
COC(=O)C1=C(c2cc3ccccc3s2)C[C@@H]2CC[C@H]1N2C(=O)NCc1cccc2ccccc12 | 17.8% (active)
CC12CCC(O)CC1CCC1C2CCC2(C)C(C(=O)CC(O)C(F)(F)F)CCC12 (stereo not given) | -1.5%
COc1ccc(-n2c(-c3ccccc3)nc3ccccc3c2=O)cc1 | 16.9% (active)
CCN(CC)C(=O)c1ccc(NC(=O)c2cc(-n3cnnc3)ccc2Cl)cc1 | -1.92%
COc1ccc(CN2CCN(c3ccccc3F)CC2)c(OC)c1 | -4.46%
COC(=O)C1=C(c2cc3ccccc3s2)C[C@@H]2CC[C@H]1N2C(=O)NC(C)C | -4.53%
C[C@]12CC[C@H](O)C[C@H]1CC[C@@H]1C2CC[C@]2(C)[C@@H](C3=CC(=O)OC3)[C@@H](O)C[C@]12O (stereo not given in full) | 30.2% (active)
Clc1ccc([C@@H]2CC3CCC2N3)cn1 (stereo not given in full) | -3.43%
Brc1ccc2c(c1)CNCc1cnnn1-2 | -5.56%
CCC(C)NC1(c2ccccc2)CCCCC1 (stereo not given) | -2.56%
